# Assay results from PubChem BioAssay (NCI).
# The panel holds about 79,000 compounds, 15% with a hit somewhere; the sample as a whole holds those more often. A number with no mark means an inactive call. Active and inactive are the calls of the source. Cut-off read from the data, not from the text of the source: active = growth inhibition above about 70%; inactive = the rest.
# Tests used:
# [1] = NCI Yeast Anticancer Drug Screen. Data for the rad50 strain (AID 155);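 note: 0% = growth of vehicle-only cultures of the same strain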; details: S. cerevisiae rad50 strain growth inhibition; at 50.0 µM; hits give high values
# Outline: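 Yeast carrying a defined DNA repair defect were exposed to test compounds, and growth was compared with vehicle-treated controls to give percent inhibition.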
# [2] = NCI Yeast Anticancer Drug Screen. Data for the mec2-1 strain (AID 157); details: S. cerevisiae mec2-1 strain, at 50.0 µM, hits give high values
# Outline: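 Cells of the genetically defined mec2-1 yeast strain are incubated with test compound. Inhibition of growth is calculated against vehicle-treated controls.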
# [3] = NCI Yeast Anticancer Drug Screen. Data for the sgs1 mgt1 strain (AID 161);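 note: 0% = growth of cultures given vehicle only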; details: S. cerevisiae sgs1 mgt1 strain, at 50.0 µM, hits give high values
# Outline: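 Mutant yeast exposed to compound; growth scored against vehicle-only wells.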
# [4] = NCI Yeast Anticancer Drug Screen. Data for the cln2 rad14 strain (AID 165);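 note: 0% = growth equal to vehicle treated cultures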; details: S. cerevisiae cln2 rad14 strain, at 50.0 µM, hits give high values
# Outline: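 The screen exposed genetically defined yeast (cln2 rad14) to test compounds and scored growth inhibition relative to vehicle-treated controls.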
# [5] = NCI Yeast Anticancer Drug Screen. Data for the bub3 strain (AID 167); details: S. cerevisiae bub3 mutant strain, at 50.0 µM, hits give high values
# Outline: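 Compounds were applied to a genetically altered yeast strain carrying a cell-cycle control defect. Growth inhibition was scored against vehicle-treated controls.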
# [6] = NCI Yeast Anticancer Drug Screen. Data for the mlh1 rad18 strain (AID 175); details: S. cerevisiae mlh1 rad18 strain growth inhibition; at 50.0 µM; hits give high values
# Outline: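 Compound-treated yeast growth, normalised to vehicle controls. Strain bears defined DNA repair mutations.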
Compound,growth inhibition [1],growth inhibition [2],growth inhibition [3],growth inhibition [4],growth inhibition [5],growth inhibition [6]
Nc1ccc(S(=O)(=O)NCCS(=O)(=O)O)cc1,3.45%,4.25%,-36.8%,-29.3%,-16.2%,-3.75%
CCCc1c(C(=O)OCC)[nH]c(-c2ccc(-c3[nH]c(C(=O)OCC)c(CCC)c3C(=O)OCC)s2)c1C(=O)OCC,-11.8%,-11.3%,-21.6%,3%,-12.6%,-16.1%
O=C(O)C(O)(O)C(O)(O)C(=O)O,6.35%,-22.6%,-4%,4.85%,-5.85%,-10.4%
CN(C)c1ccc(/C=C(/NC(=O)c2ccccc2)C(N)=O)cc1,13.9%,4.55%,8.95%,8.1%,7.6%,5.1%
CC(N)c1ccc2ccccc2c1O (stereo unspecified),-3.95%,-7.05%,8.8%,-11.2%,-6%,8.05%
O=C(Nc1cccc2ccccc12)c1ccc(Cl)c(Cl)c1,38.6%,53.4%,52.8%,43.8%,63.5%,72.3% (active)
O=C(O)C1CCC2SC(F)(F)C(F)(F)C2C1 (stereo unspecified),-4.05%,12.2%,2.65%,12.5%,8.55%,11.6%
O=C1CCC(=O)N1Cc1ccc(Cl)cc1,-4.7%,5.5%,-1.1%,-13.6%,-3.8%,-4.1%
COc1ccc(CCC(=O)O)c(C(CC(=O)O)C(=O)O)c1OS(=O)(=O)c1ccc(C)cc1 (stereo unspecified),-21.2%,-30.3%,-40.5%,6.05%,-33.3%,-21.6%
Cc1ccc(C(C)C)c(O)c1NC(=S)N/N=C\c1cc(Cl)ccc1O,-4.55%,22.8%,-13.9%,7.6%,-14.2%,17.4%
Nc1cc2[nH]cnc2c(=O)[nH]1,27.4%,21.9%,32.4%,21.8%,7.9%,30.1%
CC(=O)c1ccc2ccc3ccccc3c2c1O,-3.85%,-8.75%,-14.3%,-30.6%,-8.4%,5.25%
O=C(CC1=NC2NN(c3ccccc3)C(=O)C2=C1CC(=O)C(c1ccccc1)c1ccccc1)C(c1ccccc1)c1ccccc1 (stereo unspecified),51.9%,17.9%,27.8%,32%,10.8%,48.5%
CCOC(CN(C(C)C)C(C)C)OCC,-16.4%,-16.8%,8%,13.8%,-16.6%,14.9%
CC/C(=N/N(C)C)C(=O)OC(C)(C)C,-42.9%,-24.6%,-15.8%,-44.6%,1.35%,-4.2%
Cc1ccc(S(=O)(=O)NCCC(Cl)(Cl)Cl)cc1,21.6%,6.8%,1.05%,1.2%,38%,27.7%
Cc1cc(=O)[nH]c2c(C)cc(Cl)cc12,9.95%,-5.25%,14.9%,17.1%,-18.4%,1.65%
CCCCCCCCCCCCCCCCS(=O)(=O)N/N=c1\cc(-c2ccccc2Cl)c2ccccc2n1C,-0.15%,-16.9%,1.95%,6.45%,-11.1%,3.35%
CCN(CC)CCCC(C)Nc1c2ccc(Cl)cc2nc2c(Cl)cc(Cl)cc12 (stereo unspecified),-8.55%,4.75%,2.5%,23.6%,28.3%,-8.85%
CC1=CC2=C(OCO1)C(=O)c1ccccc1C2=O,7.25%,14.6%,-21.6%,-17.1%,44.3%,8.95%
CC(C)/C=C\C(=O)CC(C)C,-3.65%,28.8%,9.35%,5.9%,17.4%,18.6%

Compound,growth inhibition [1],growth inhibition [2],growth inhibition [3],growth inhibition [4],growth inhibition [5],growth inhibition [6]
CN(C)CC1CCCC(CN(C)C)C1=NOC(=O)c1ccccc1 (stereo unspecified),-8.15%,-33.8%,-2.3%,-21.4%,8.05%,-27.8%
COC(=O)COc1ccc(Cl)cc1C(=O)O,23.5%,6.1%,9.8%,-11.8%,27.5%,17.1%
CC1OC(OC2C(OC(=O)[C@@H]3CC(C)(C)C[C@H]4C5=CC[C@@H]6[C@@]7(C)C[C@H](O)[C@H](OC8OC(CO)C(O)C(O)C8O)[C@@](C)(CO)[C@@H]7[C@H](O)C[C@@]6(C)[C@]5(C)CC[C@@]34C)OCC(O)C2O)C(O)C(O)C1O (stereo partly specified),-22.4%,-20.7%,-18.1%,-14.2%,-1.8%,-64.4%
C=CCCCCCCCCO,-12.1%,-3.6%,8.3%,-13%,-10%,-8.6%
CCCCCCCCCCCCCCCCCC[N+](CCCC)(CCCC)CCCCCCCCCCCCCCCCCC (tested in a mixture with another compound),3.45%,7.25%,1.7%,-10%,1.5%,4.3%
CC1=C2CC[C@@]3(C)C(=CCC3O)C2(C)CCC1=O (stereo partly specified),-1.3%,11.9%,-7.5%,-34%,-8.9%,-7.6%
Cc1ccc(NC(=O)CC/C(CC(=O)C(C)(C)C)=N\Nc2ccc([N+](=O)[O-])cc2[N+](=O)[O-])cc1C,18.6%,-3.55%,-11.7%,4%,7.8%,-18.3%
Cc1ccc([N+](=O)[O-])c2c(NCCNC(=O)Cn3ccnc3[N+](=O)[O-])ccnc12,15.8%,4.3%,8.25%,-0.7%,16.4%,12.3%
COc1cc(C(c2cc3c(cc2OC(C)=O)OCO3)C(C(C)=O)C(C)=O)cc(OC)c1OC (stereo unspecified),3.55%,27.8%,-5.1%,-4%,4.35%,-1.8%
c1ccc(-c2ccccc2N=C2N=NN=N2)cc1,-1%,-6.9%,2.2%,-16.4%,-13.6%,6.55%
COc1cc2c(cc1OC)C(=O)/C(=C/c1ccc(O)cc1)CC2,36.5%,-8.9%,43.5%,24.9%,23.2%,22.4%
CCC(NC(C)c1ccccc1)C(O)c1ccc(OCc2ccccc2)c(OCc2ccccc2)c1 (stereo unspecified),88.6% (active),91.5% (active),92.3% (active),91.3% (active),91.5% (active),87.7% (active)
COc1ccccc1-n1on1-c1ccccc1OC,4.3%,18.1%,-3.4%,-30.9%,9.75%,20.1%
CCOC(=O)CC1(C)OCC(c2ccccc2)O1 (stereo unspecified),8.8%,-0.55%,-3.6%,-15%,9.35%,-3.1%
CNC(=O)OCc1c(COC(=O)NC)c(-c2cccs2)n2c1CCC2,42%,39.5%,23.1%,30.8%,27.1%,40.7%
CCCCCCCC/C=C\CCCCCCCC(=O)NCCN(CCN)C(=O)CCCCCCC/C=C\CCCCCCCC,-20.9%,-18.4%,-16.8%,-20.6%,-41.9%,-23.8%
Nc1ccc(/C=C/C(=O)O)cc1,-9.1%,-6%,11.6%,10.8%,2.55%,9.95%
CC1(CN2CCCCC2)COC(c2ccccc2)(c2ccccc2)OC1,-8.1%,-8.85%,-13.6%,-36.1%,5.75%,-0.9%
CCOC(=O)CCC(NC(=O)c1ccc(Nc2nc3cc(C(F)(F)F)ccc3nc2-c2ccccc2)cc1)C(=O)OCC (stereo unspecified),12.9%,2.7%,12.1%,3.9%,-5.35%,-37.1%
CCOC(=O)CNc1nc(Cl)nc(NCC(=O)OCC)n1,3.05%,-4.6%,-0.05%,-43.2%,28.9%,1.4%
